Experimental data as given in PubChem BioAssay (NCATS).
Results filed as inconclusive are left out.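 Rule for the calls, unless noted: active = compounds whose dose series gives a full or clear partial fitted curve of increased nuclear translocation; inconclusive = weak partial curve or effect only at the top dose; inactive = no dose-dependent translocation response.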

System: not listed separately
Experiment: Stat Signaling Pathway (AID 446; active = well fitted curve in either direction with a large enough effect, not every such curve was filed as active;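 note: ME-180 cervical cancer cells given 40 pM IL-6 alongside compound; SIE-controlled beta-lactamase reporter measured as 460/530 nm FRET emission ratio; % is set by controls: 0 for no effect and ±100 for the full control effect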)
Details: ME-180 (cervical carcinoma) SIE beta-lactamase reporter, IL-6 stimulated, 5 h; at 17.2 µM (top of the series) unless noted
Outline: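 Normalization used AC90 stimulation (300 pM IL-6) and AC90 inhibition (125 nM pan-JAK inhibitor at 40 pM IL-6). The underlying signal is SIE-driven beta-lactamase in ME-180 cells after 5 h IL-6 exposure with compound.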

activity, negative = inhibition, inactive:
CCOC(=O)N1CCN(/C=C(\C#N)c2nc3ccccc3s2)CC1 -10%
Clc1cccc(-c2nn3c(-c4cccc(Cl)c4)nnc3s2)c1 2.11%
CN1C(=O)c2c(sc3c2CCCC3)NC1c1ccccc1O (stereo not given) -25.9%
Cc1ccc2[nH]c3c(c2c1)CN(C(=O)CN1CC(C)OC(C)C1)CC3 (stereo not given) 2.26%
COc1cc(C(=O)Nc2nccs2)cc(OC)c1OC -9.15%
CCNC(=O)N(C(=O)NCC)n1c(C)nnc1C 12.4%
COc1cc(-c2nn3c(C4CCCCC4)nnc3s2)cc(OC)c1OC 0.0449%
COc1ccccc1C1C(C#N)=C(N)Oc2cc(C)n(Cc3ccccn3)c(=O)c21 (stereo not given) -1.34%
Clc1ccc(-c2nn3c(-c4cccc(Cl)c4)nnc3s2)cc1 3.59%
Cc1ccc(C(=O)NCCCNCCCNC(=O)c2ccc(C)nc2)cn1 5.34%
Cc1cc(=O)oc(C)c1C(=O)N1CCN(C)CC1 5.89%
Cc1ccc(N2CN=c3s/c(=C\c4cccnc4)c(=O)n3C2)cc1 -5.47%
COC(=O)CSc1nnc(C)c(=O)[nH]1 5.67%
CCOC(=O)C1=C(C)N=C2SC(C)C(=O)N2C1c1cccc(F)c1 (stereo not given) 1.84%
C=CCNc1nc(-c2cccc(OC)c2O)nc2ccccc12 -11.9%
COC(=O)c1n[nH]c2ccccc12 -6.08%
COC(=O)C(NC(C)=O)(Nc1ccc(Br)cc1)C(=O)OC 8.85%
Cc1noc(COc2ccccc2OCC(O)CNC(C)(C)C)n1 (stereo not given) 1.99%
Cc1ccc2cc(CNC(C)C)c(=O)[nH]c2c1 -4.43%
O=c1c(F)cn(C2CCCO2)c(=O)n1Cc1ccccc1Cl (stereo not given) 11.6%
CC(NC(=O)NCc1cccnc1)(C(F)(F)F)C(F)(F)F 2.04%
N#Cc1cccc(-n2c(-c3ccccc3)nnc2-c2ccccc2)c1C#N 0.928%
CCOC(=O)C(C)Oc1nc(Oc2ccccc2)nc(N(C)C)n1 (stereo not given) 2.57%
Cc1ccc(C2/C(=C(/O)c3cnn(-c4ccccc4)c3C)C(=O)C(=O)N2CCN2CCOCC2)o1 (stereo not given) -14.9%
CC1(C)Cc2c(C#N)c(N3CCN(C(=O)c4ccccc4)CC3)nc(-c3ccco3)c2CS1 9.81%
Nn1c(SCC(=O)Nc2ccc3c(c2)OCCO3)nnc1C(F)(F)F 9.15%
CC(=N\O)/C(CN(C)C)=N/O 12%
COc1ccccc1N(Cc1cc2cccc(C)c2[nH]c1=O)C(=O)C(C)C -8.46%
Cc1ccc(N2C(=O)[C@@H]3[C@H](C2=O)C2CCCN2[C@@H]3C(=O)c2ccccc2)cc1 (stereo not given in full) -3.84%
CCOC(=O)c1[nH]c2cc3c(cc2c1NC(=O)CN1CCC2(CC1)OCCO2)OCO3 -9.66%
CCn1cc(C(=O)NCC2CCCO2)c(=O)c2cc(F)c(N3CCN(C)CC3)cc21 (stereo not given) -0.513%
N#Cc1c(N)nc(SCC(=O)NCCc2ccccc2)c(C#N)c1-c1cccs1 5.35%
Cc1c(/C(O)=C2/C(=O)C(=O)N(CCCN3CCOCC3)C2c2ccncc2)cnn1-c1ccccc1 (stereo not given) 5.14%
COc1cccc(/C(O)=C2/C(=O)C(=O)N(CCN(C)C)C2c2ccc(Br)cc2)c1 (stereo not given) 0.896%
COc1cccc(C2/C(=C(\O)c3ccc4c(c3)OCCO4)C(=O)C(=O)N2CCCN(C)C)c1OC (stereo not given) 4.4%
CCOC(=O)c1cnn2c1[nH]c(=O)c1ccccc12 9.94%
Cn1ncc2nc[nH]c(=O)c21 7.35%
CCOC(=O)C(C(=O)OCC)N(C#N)c1nc(SC)nc(N(C)C)n1 -8.92%
CCOC(=O)c1c(C)n(C)c2ccc(OC)c(NC(=O)CN3CCCCC3)c12 -0.178%
Cc1cc(C)c(NC(=O)OCCN2CCOCC2)c(C)c1 5.25%

Biological target: Glucocorticoid receptor (Homo sapiens) (UniProt P04150)
Experiment: GR-GFP Redistribution (AID 450); note: potency is the fitted concentration of half-maximal effect
Details: U2OS GR-GFP nuclear translocation, laser cytometry, 2 h; series mostly up to 20.6 µM

Sequence of Glucocorticoid receptor (Homo sapiens) (P04150 whole entry, looked up): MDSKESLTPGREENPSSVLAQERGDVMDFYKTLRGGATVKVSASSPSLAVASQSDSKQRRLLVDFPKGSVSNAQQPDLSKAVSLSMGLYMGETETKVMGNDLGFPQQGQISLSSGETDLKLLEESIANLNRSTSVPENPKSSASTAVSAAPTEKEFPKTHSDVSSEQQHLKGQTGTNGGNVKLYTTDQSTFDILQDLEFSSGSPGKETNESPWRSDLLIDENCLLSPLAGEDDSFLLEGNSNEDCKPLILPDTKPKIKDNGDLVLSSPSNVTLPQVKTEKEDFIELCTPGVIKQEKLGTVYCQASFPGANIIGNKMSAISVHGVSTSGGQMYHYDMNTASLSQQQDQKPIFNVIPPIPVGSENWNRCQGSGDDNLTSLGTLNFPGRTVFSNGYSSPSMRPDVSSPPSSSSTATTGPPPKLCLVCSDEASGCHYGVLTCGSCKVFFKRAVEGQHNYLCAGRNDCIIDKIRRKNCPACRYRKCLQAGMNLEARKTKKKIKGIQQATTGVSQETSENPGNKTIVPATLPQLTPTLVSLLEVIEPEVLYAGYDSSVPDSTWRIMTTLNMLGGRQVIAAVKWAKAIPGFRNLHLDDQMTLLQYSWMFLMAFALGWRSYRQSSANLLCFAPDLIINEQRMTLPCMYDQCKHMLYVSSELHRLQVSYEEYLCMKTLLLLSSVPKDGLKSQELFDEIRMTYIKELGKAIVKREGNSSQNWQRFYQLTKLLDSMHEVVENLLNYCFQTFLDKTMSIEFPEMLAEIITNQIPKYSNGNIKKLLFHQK

Potency, inactive:
CCOC(=O)N1CCN(/C=C(\C#N)c2nc3ccccc3s2)CC1 > 20.6 µM
Clc1cccc(-c2nn3c(-c4cccc(Cl)c4)nnc3s2)c1 > 20.6 µM
CN1C(=O)c2c(sc3c2CCCC3)NC1c1ccccc1O (stereo not given) > 20.6 µM
Cc1ccc2[nH]c3c(c2c1)CN(C(=O)CN1CC(C)OC(C)C1)CC3 (stereo not given) > 20.6 µM
COc1cc(C(=O)Nc2nccs2)cc(OC)c1OC > 20.6 µM
CCNC(=O)N(C(=O)NCC)n1c(C)nnc1C > 20.6 µM
COc1cc(-c2nn3c(C4CCCCC4)nnc3s2)cc(OC)c1OC > 20.6 µM
COc1ccccc1C1C(C#N)=C(N)Oc2cc(C)n(Cc3ccccn3)c(=O)c21 (stereo not given) > 20.6 µM
Clc1ccc(-c2nn3c(-c4cccc(Cl)c4)nnc3s2)cc1 > 20.6 µM
Cc1ccc(C(=O)NCCCNCCCNC(=O)c2ccc(C)nc2)cn1 > 20.6 µM
Cc1cc(=O)oc(C)c1C(=O)N1CCN(C)CC1 > 20.6 µM
Cc1ccc(N2CN=c3s/c(=C\c4cccnc4)c(=O)n3C2)cc1 > 20.6 µM
COC(=O)CSc1nnc(C)c(=O)[nH]1 > 20.6 µM
CCOC(=O)C1=C(C)N=C2SC(C)C(=O)N2C1c1cccc(F)c1 (stereo not given) > 20.6 µM
C=CCNc1nc(-c2cccc(OC)c2O)nc2ccccc12 > 20.6 µM
COC(=O)c1n[nH]c2ccccc12 > 20.6 µM
COC(=O)C(NC(C)=O)(Nc1ccc(Br)cc1)C(=O)OC > 20.6 µM
Cc1noc(COc2ccccc2OCC(O)CNC(C)(C)C)n1 (stereo not given) > 20.6 µM
Cc1ccc2cc(CNC(C)C)c(=O)[nH]c2c1 > 20.6 µM
O=c1c(F)cn(C2CCCO2)c(=O)n1Cc1ccccc1Cl (stereo not given) > 20.6 µM
CC(NC(=O)NCc1cccnc1)(C(F)(F)F)C(F)(F)F > 20.6 µM
N#Cc1cccc(-n2c(-c3ccccc3)nnc2-c2ccccc2)c1C#N > 20.6 µM
CCOC(=O)C(C)Oc1nc(Oc2ccccc2)nc(N(C)C)n1 (stereo not given) > 20.6 µM
Cc1ccc(C2/C(=C(/O)c3cnn(-c4ccccc4)c3C)C(=O)C(=O)N2CCN2CCOCC2)o1 (stereo not given) > 20.6 µM
CC1(C)Cc2c(C#N)c(N3CCN(C(=O)c4ccccc4)CC3)nc(-c3ccco3)c2CS1 > 20.6 µM
Nn1c(SCC(=O)Nc2ccc3c(c2)OCCO3)nnc1C(F)(F)F > 20.6 µM
CC(=N\O)/C(CN(C)C)=N/O > 20.6 µM
COc1ccccc1N(Cc1cc2cccc(C)c2[nH]c1=O)C(=O)C(C)C > 20.6 µM
Cc1ccc(N2C(=O)[C@@H]3[C@H](C2=O)C2CCCN2[C@@H]3C(=O)c2ccccc2)cc1 (stereo not given in full) > 20.6 µM
CCOC(=O)c1[nH]c2cc3c(cc2c1NC(=O)CN1CCC2(CC1)OCCO2)OCO3 > 20.6 µM
CCn1cc(C(=O)NCC2CCCO2)c(=O)c2cc(F)c(N3CCN(C)CC3)cc21 (stereo not given) > 20.6 µM
N#Cc1c(N)nc(SCC(=O)NCCc2ccccc2)c(C#N)c1-c1cccs1 > 20.6 µM
Cc1c(/C(O)=C2/C(=O)C(=O)N(CCCN3CCOCC3)C2c2ccncc2)cnn1-c1ccccc1 (stereo not given) > 20.6 µM
COc1cccc(/C(O)=C2/C(=O)C(=O)N(CCN(C)C)C2c2ccc(Br)cc2)c1 (stereo not given) > 20.6 µM
COc1cccc(C2/C(=C(\O)c3ccc4c(c3)OCCO4)C(=O)C(=O)N2CCCN(C)C)c1OC (stereo not given) > 20.6 µM
CCOC(=O)c1cnn2c1[nH]c(=O)c1ccccc12 > 20.6 µM
Cn1ncc2nc[nH]c(=O)c21 > 20.6 µM
CCOC(=O)C(C(=O)OCC)N(C#N)c1nc(SC)nc(N(C)C)n1 > 20.6 µM
CCOC(=O)c1c(C)n(C)c2ccc(OC)c(NC(=O)CN3CCCCC3)c12 > 20.6 µM
Cc1cc(C)c(NC(=O)OCCN2CCOCC2)c(C)c1 > 20.6 µM
